# Data: PubChem BioAssay AID493036 (Sanford-Burnham Center for Chemical Genomics, 2011)
# The whole screen tested about 330,000 compounds, of which about 560 (0.17%) were called active. The sample holds actives, similar compounds and a random draw of the others, so the mix is not that of the screen.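 The calls were made as follows: active = activation at or above 40% of the spot to cytoplasm intensity ratio, with at least 20 cells analyzed; inconclusive = wells under 20 cells, flagged as cytotoxic or low count; inactive = the rest.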
# Tests used:
# [1] = agonists of human NTR1, primary screen, imaging, U2OS cells, beta-arrestin-GFP, high content (AID 493036); conditions: NTR1-U2OS beta-arrestin-GFP spot imaging, agonist mode; measured here: cell count, cytotoxicity flag; at 20 µM;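 as to activation: 0% = DMSO without peptide and 100% = 100 nM NTR1 peptide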
# [2] = molecular target: Neurotensin receptor type 1 (Homo sapiens) (UniProt P30989); assay: as above; conditions: NTR1-U2OS beta-arrestin-GFP spot imaging, agonist mode; at 20 µM; stronger effect = higher value
# Sequence of Neurotensin receptor type 1 (Homo sapiens) (P30989 whole entry, looked up): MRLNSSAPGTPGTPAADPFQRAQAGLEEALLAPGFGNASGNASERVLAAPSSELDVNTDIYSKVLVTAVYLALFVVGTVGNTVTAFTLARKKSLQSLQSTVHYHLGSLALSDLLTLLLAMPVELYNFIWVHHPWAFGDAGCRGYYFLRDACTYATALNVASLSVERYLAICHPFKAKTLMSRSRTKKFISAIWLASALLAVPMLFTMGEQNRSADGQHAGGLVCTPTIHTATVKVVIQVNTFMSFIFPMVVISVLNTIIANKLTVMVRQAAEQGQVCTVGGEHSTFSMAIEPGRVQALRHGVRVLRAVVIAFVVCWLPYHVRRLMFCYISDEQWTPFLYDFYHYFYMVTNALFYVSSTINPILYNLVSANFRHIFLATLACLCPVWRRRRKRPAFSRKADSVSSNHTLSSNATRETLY
structure (smiles),measurement,setting,value
O=C(N/N=C/c1ccc(Cl)cc1)c1nc2ccc([N+](=O)[O-])cc2c(=O)[nH]1,cell count,[1],101 cells
same,activation,[2],-0.7% (inactive)
Fc1ccccc1/C=C1\CCCC2=C1Nc1ncnn1C2c1ccccc1F (stereo not drawn),cell count,[1],72 cells
same,activation,[2],58.7% (active)
CCCCOc1ccc(C(=O)NCC(=O)OCC(=O)c2c(N)n(C)c(=O)n(C)c2=O)cc1,cell count,[1],49 cells
same,activation,[2],-0.7% (inactive)
CC(C)c1ccc(OCC(O)Cn2cnc3ccccc32)cc1 (stereo not drawn),cell count,[1],46 cells
same,activation,[2],0.1% (inactive)
CN(C)CCNC(=O)C(C(=O)c1ccccc1)n1ccccc1=O (stereo not drawn),cell count,[1],94 cells
same,activation,[2],-1.5% (inactive)
O=C(Nc1nnc(S(=O)(=O)N2CCCCCC2)s1)c1cccc(Br)c1,cell count,[1],53 cells
same,activation,[2],5% (inactive)
CC(C)Oc1c(Br)cc(Br)cc1/C=N/NC(N)=S,cell count,[1],60 cells
same,activation,[2],66.8% (active)
CCC1(CC)Cc2ccccc2-c2nc(CCl)[nH]c(=O)c21,cell count,[1],60 cells
same,activation,[2],61.8% (active)
Cc1cccc(NC(=O)C2CCCN(C(=O)NCc3ccccc3)C2)c1C (stereo not drawn),cell count,[1],37 cells
same,activation,[2],0.3% (inactive)
CCO[C@H]1OC(C(=O)NCc2ccccc2)=C[C@@H](c2coc3ccccc3c2=O)[C@@H]1CCCO,cell count,[1],79 cells
same,activation,[2],0.3% (inactive)
Cc1cc(C)cc(NC(=O)COc2coc(CN3CCN(c4ccccc4)CC3)cc2=O)c1,cell count,[1],47 cells
same,activation,[2],1.4% (inactive)
Cc1ccc(C(=O)N/N=C\c2cc(Br)c(Br)o2)cn1,cell count,[1],42 cells
same,activation,[2],3.4% (inactive)
Nc1c(-c2ccc(F)cc2)cnc2ncnn12,cell count,[1],91 cells
same,activation,[2],-0.2% (inactive)
COc1ccccc1CN(C)c1nnnn1-c1ccccc1,cell count,[1],50 cells
same,activation,[2],1.1% (inactive)
CC1(C)Cc2ccccc2-c2nc(CN3CCOCC3)[nH]c(=O)c21,cell count,[1],89 cells
same,activation,[2],-0.1% (inactive)
CNC[C@H](CC1CCCCC1)NC[C@H](NCCC1CCCC1)[C@H](C)O,cell count,[1],59 cells
same,activation,[2],4.7% (inactive)
Cn1c(C(=O)O)ccc1S(=O)(=O)N(Cc1ccccc1)Cc1ccccc1,cell count,[1],65 cells
same,activation,[2],0.5% (inactive)
CC1=NNC(=O)C1CCC(=O)N/N=C\c1cccc(Cl)c1 (stereo not drawn),cell count,[1],94 cells
same,activation,[2],-1% (inactive)
COc1cc(/C=C2/C(=O)ON=C2C)ccc1OCc1ccccc1F,cell count,[1],36 cells
same,activation,[2],73.4% (active)
CCCCOc1ccc(N(CC(=O)NC(C)C)C(=O)CCC(=O)Nc2ccccn2)cc1,cell count,[1],43 cells
same,activation,[2],-1.4% (inactive)
CN1/C(=C\C=C2\N=C(c3ccc(F)cc3)OC2=O)C(C)(C)c2ccccc21,cell count,[1],59 cells
same,activation,[2],-1% (inactive)
COc1ccc(OC)c(S(=O)(=O)NCCC(C)C)c1,cell count,[1],90 cells
same,activation,[2],-0.7% (inactive)
CC(=O)Nc1cccc(OCC(=O)/C=C2\N(C)c3ccccc3C2(C)C)c1,cell count,[1],29 cells
same,activation,[2],0.8% (inactive)
CC1=CC=CN2C1=NC(=O)CC2(C)C(=O)N(CC(=O)NC1CCCC1)c1ccccc1C (stereo not drawn),cell count,[1],39 cells
same,activation,[2],1% (inactive)
O=C(CCC1CCN(C(=O)c2cccc(Cl)c2F)CC1)Nc1ccccc1,cell count,[1],63 cells
same,activation,[2],0.6% (inactive)
Cc1ccc(C(=O)N/C(=C\c2cn(S(=O)(=O)N(C)C)c3ccccc23)C(=O)N2CCCC2)cc1,cell count,[1],61 cells
same,activation,[2],1.6% (inactive)
CCCNC(=O)COc1coc(CN2CCN(Cc3ccccc3)CC2)cc1=O,cell count,[1],51 cells
same,activation,[2],0.5% (inactive)
COc1cc(/C=C2/C(=O)ON=C2C)ccc1OCc1cccc(F)c1,cell count,[1],41 cells
same,activation,[2],5.9% (inactive)
CCCCCOC(=O)C1=C(C)Nc2nnnn2C1c1ccc(OC)c(OC)c1OC (stereo not drawn),cell count,[1],85 cells
same,activation,[2],0.9% (inactive)
Cc1cc(C)n(CCNS(=O)(=O)c2ccc(Cl)cc2)n1,cell count,[1],44 cells
same,activation,[2],1.1% (inactive)
CSc1ccc(C#N)cc1NC(=O)c1ccc(Cl)cc1,cell count,[1],46 cells
same,activation,[2],0.4% (inactive)
Cc1cc2c(cc1C)N(C(=O)CN1C(=O)c3ccccc3C1=O)C(C)(C)c1ssc(=S)c1-2,cell count,[1],52 cells
same,activation,[2],23.8% (inactive)
FC(F)(F)Oc1ccc(-c2cn3cccnc3n2)cc1,cell count,[1],36 cells
same,activation,[2],3.1% (inactive)
Cc1ccc(S(=O)(=O)N2CCOCC2)cc1C(=O)OC1CCCCC1=O (stereo not drawn),cell count,[1],30 cells
same,activation,[2],0.7% (inactive)
O=C(C(c1ccccc1)c1ccccc1)N1CCN(CC(O)COc2ccccc2)CC1 (stereo not drawn),cell count,[1],88 cells
same,activation,[2],0.6% (inactive)
N#Cc1ncc(C(F)(F)F)cc1Oc1cccnc1,cell count,[1],41 cells
same,activation,[2],-0.5% (inactive)
O=C(N[C@@H](Cc1ccccc1)C(=O)OCc1ccccc1)c1nc[nH]c1C(=O)NC1CCNCC1,cell count,[1],66 cells
same,activation,[2],4% (inactive)
O=C(NC(=S)NC1CCS(=O)(=O)C1)c1cccc([N+](=O)[O-])c1 (stereo not drawn),cell count,[1],51 cells
same,activation,[2],-0.4% (inactive)
CCOC(=O)/C(=C\c1ccc([N+](=O)[O-])cc1)C(=O)c1cc(C(C)=O)c(Nc2ccccc2)s1,cell count,[1],50 cells
same,activation,[2],49.8% (active)
Cc1cc(N(C)C)cc(C)[n+]1[O-],cell count,[1],38 cells
same,activation,[2],0.3% (inactive)
O=C(O)c1cccc(N=NN2CCCCCC2)c1,cell count,[1],47 cells
same,activation,[2],0.2% (inactive)
CCOC(=O)/C(=N\Nc1ccccc1[N+](=O)[O-])c1csc(Nc2ccccc2)n1,cell count,[1],59 cells
same,activation,[2],12.7% (inactive)
COc1ccc(C)cc1NC(=O)C(Sc1ccccc1)c1ccccc1 (stereo not drawn),cell count,[1],44 cells
same,activation,[2],1.2% (inactive)
COc1ccc(CNC(=O)CNC(=O)c2sc3ccccc3c2Cl)cc1OC,cell count,[1],47 cells
same,activation,[2],1.7% (inactive)
CCN(CC(=O)Nc1ccc(OC)cc1)C(=O)c1ccc(=O)n(Cc2ccccc2)n1,cell count,[1],54 cells
same,activation,[2],-0.5% (inactive)
Cc1nnc(SCC(=O)N2c3ccccc3C(C)(c3ccc(Cl)cc3)CC2(C)C)s1 (stereo not drawn),cell count,[1],47 cells
same,activation,[2],8.5% (inactive)
CCCS(=O)(=O)N1CCC(C(=O)NCCc2ccc(OC)c(OC)c2)CC1,cell count,[1],46 cells
same,activation,[2],-0.4% (inactive)
CC(=O)N1C(C)c2ccccc2C(C)(C)CC12CCCCC2 (stereo not drawn),cell count,[1],51 cells
same,activation,[2],0.8% (inactive)
CCOC(=O)c1cccc(NS(=O)(=O)c2c(C(=O)N3CCCCCC3)c(C)n(C)c2C)c1,cell count,[1],47 cells
same,activation,[2],1.2% (inactive)
CC1(C)CC(=O)C=C(N2CCOCC2)C1,cell count,[1],46 cells
same,activation,[2],0.2% (inactive)
Cc1cccc(-c2nc(Nc3ccc(O)cc3)c3ccccc3n2)c1,cell count,[1],84 cells
same,activation,[2],60.9% (active)
CN(C)/C=C(/C(=O)c1ccc(F)cc1)S(=O)(=O)c1ccc(F)cc1,cell count,[1],51 cells
same,activation,[2],-0.1% (inactive)
CC1=CCC2C(=O)N(c3cccc(C(=O)NC(C)c4ccccc4)c3)C(=O)C2C1 (stereo not drawn),cell count,[1],86 cells
same,activation,[2],-1.2% (inactive)
Cc1ccc(NC(=O)COc2coc(CN3CCc4ccccc4C3)cc2=O)cc1Cl,cell count,[1],63 cells
same,activation,[2],40.7% (active)
CC(=O)c1cnn(-c2cc(Oc3ccc(F)cc3)ncn2)c1C,cell count,[1],34 cells
same,activation,[2],-1.1% (inactive)
COCCNC(=S)N/N=C/c1c(C)[nH]c2ccccc12,cell count,[1],45 cells
same,activation,[2],1.2% (inactive)
Nc1nc(NCC2CCCO2)nc(Nc2ccccc2F)c1[N+](=O)[O-] (stereo not drawn),cell count,[1],40 cells
same,activation,[2],0.5% (inactive)
Cc1cccc(-n2c(SCC(N)=O)nc3c(c2=O)C2(CCCCC2)Cc2ccccc2-3)c1,cell count,[1],62 cells
same,activation,[2],49.9% (active)
Cc1nc2ccc(C(=O)N/N=C/c3ccc(O)cc3)cc2[nH]1,cell count,[1],50 cells
same,activation,[2],-0.6% (inactive)
CC(C)(C)C(=O)Nc1ccc(C(=O)N/N=C/c2ccccc2OC(=O)c2ccc(Cl)cc2Cl)cc1,cell count,[1],48 cells
same,activation,[2],0.7% (inactive)
CCc1ccccc1NC(=O)/C(=C/c1ccccc1)c1ccccc1,cell count,[1],63 cells
same,activation,[2],6.1% (inactive)
COc1ccccc1-n1c(SCC(=O)Nc2cccc(C(=O)O)c2)nnc1-c1ccccc1O,cell count,[1],50 cells
same,activation,[2],-0.1% (inactive)
COCC(C)OC(=O)c1c(N)n(CCCN2CCOCC2)c2nc3ccccc3nc12 (stereo not drawn),cell count,[1],68 cells
same,activation,[2],-1% (inactive)
Nc1nc(Nc2ccccc2F)nc(NC2CCCCC2)c1[N+](=O)[O-],cell count,[1],83 cells
same,activation,[2],43.1% (active)
CC(C)(C)OC(=O)NCCCCCNC(=O)c1[nH]cnc1C(=O)Nc1nccs1,cell count,[1],56 cells
same,activation,[2],2.3% (inactive)
Cc1cc2occ(CC(=O)NNC(=O)c3ccccc3F)c2cc1C,cell count,[1],58 cells
same,activation,[2],0.7% (inactive)
CC(C)(C)OC(=O)CNC(=O)c1[nH]cnc1C(=O)N[C@@H](Cc1ccccc1)C(=O)OCc1ccccc1,cell count,[1],87 cells
same,activation,[2],15.2% (inactive)
CCCCNc1c(-c2ccc(OC)c(Sc3ccc(OC)cc3)c2)nc2ccc(Cl)cn12,cell count,[1],52 cells
same,activation,[2],3.2% (inactive)
CCC1(CC)C(=O)C2=C3C1[C@H](C(=O)OC)C=C(C(=O)OC)C[C@H]3[C@H]1C(=O)N(Cc3ccccc3)C(=O)[C@H]1[C@H]2C (stereo partly drawn),cell count,[1],56 cells
same,activation,[2],4.6% (inactive)
